The conditions of assay [1]: Ebola virus entry assay, green fluorescence channel.
The conditions of assay [2]: Ebola virus entry assay, blue channel fluorescence.
The conditions of assay [3]: Ebola virus entry assay, ratio channel.
The conditions of assay [4]: Ebola virus entry assay, green channel fluorescence.
For assay [5] the following is noted: Ebola virus entry assay, reporter ratio channel; Channel type: primary.
For assay [6] the following is noted: Ebola virus entry assay, blue channel (ratio component).

A number with no mark means an inactive call. For some of these results: Potency and affinity values are given separately. Activity calls are given as the source filed them. No rule for the calls is given here.
For efficacy in this document: 0% is about no effect.

Turning to `CCOC(=O)c1ccc(OC(=O)CCCCCN=C(N)N)cc1`, the efficacy in assay [1] is -11.5%. Moreover, the call in assay [2], in assay [3], in assay [4] and in assay [5] was inactive.

For the compound `CCCOc1ccccc1-c1nc2n[nH]nc2c(=O)[nH]1`, the efficacy in assay [1] was 11%. In addition, the outcome in assay [2], in assay [3], in assay [4] and in assay [5] was inactive.

The AC50 is the concentration giving half of the maximal activity seen. Turning to `CC(C)n1nc(-c2cc3cc(O)ccc3[nH]2)c2c(N)ncnc21`, in assay [1], the efficacy is 37.9%. Moreover, the AC50 in assay [2] was 2.82 µM (active); in assay [3] it was 2.24 µM (active); in assay [5], 2.24 µM (active). Further, in assay [4], the compound was called inactive.

As for `Clc1ccc(C(Cn2ccnc2)OCc2ccsc2Cl)c(Cl)c1` (configuration not stated), the efficacy in assay [1] is 49.7%. The AC50 in assay [2] was 10 µM (active); in assay [3], 8.91 µM (active); in assay [5], 8.91 µM (active). In addition, the call in assay [4] was inactive.

On to `CC(C)(C)C(=O)OCOC(=O)[C@@H]1N2C(=O)[C@@H](NC(=O)[C@H](N)c3ccccc3)[C@H]2SC1(C)C`, for which the efficacy in assay [1] is 35%. For the same compound, the AC50 is 12.6 µM (active) in assay [2], 20 µM (active) in assay [3] and 20 µM (active) in assay [5]. In assay [4], the call was inactive.

Regarding `CN1CCN(c2cc3c(cc2F)c(=O)c(C(=O)O)cn3-c2ccc(F)cc2)CC1`, the efficacy in assay [1] is 8.5%. In addition, the compound was classed as inactive in assay [2], in assay [3], in assay [4] and in assay [5].

Turning to `CO/N=C(/C(=O)N[C@@H]1C(=O)N2C(C(=O)O)=C(Cn3nnc(C)n3)CS[C@H]12)c1csc(N)n1`, the efficacy in assay [1] is 14.5%. Moreover, the result in assay [2], in assay [3], in assay [4] and in assay [5] was inactive.

Take `CCCCCCCCCCCCCCCCC(C(=O)O)C(O)(CC(=O)O)C(=O)O` (configuration not stated): in assay [1], the efficacy was -32%. Besides, the compound was classed as inactive in assay [2], in assay [3], in assay [4] and in assay [5].

On to `Cc1ccc(Cl)c(OCC(O)CNC(C)(C)C)c1` (configuration not stated), for which the efficacy in assay [1] was -22.3%. Also, the AC50 was 15.8 µM (active) in assay [2], 28.2 µM (active) in assay [3] and 28.2 µM (active) in assay [5]. The compound was classed as inactive in assay [4].

Take `CN(C)CCN(Cc1cccs1)c1ccccn1`: in assay [1], the efficacy was 21.2%. The AC50 in assay [2] was 31.6 µM (active); in assay [3], 17.8 µM (active); in assay [5], 17.8 µM (active). Moreover, in assay [4], the call was inactive.

Regarding `Cc1c(C)n(CCN(C)C)c2ccc(C(=O)OCCN(C)C)cc12`, in assay [1], the efficacy was -26.4%. Moreover, the AC50 was 2.24 µM (active) in assay [2], 2.51 µM (active) in assay [3] and 2.51 µM (active) in assay [5]. For the same compound, in assay [4], the outcome was inactive.

As to `Fc1ccc(C(c2ccc(F)cc2)N2CCNCC2)cc1`, in assay [1], the efficacy was 28.7%. The AC50 in assay [2], in assay [3] and in assay [5] was 10 µM (active) throughout. In addition, the compound was called inactive in assay [4].

Regarding `O=C(Nc1ccc([N+](=O)[O-])cc1Cl)c1cc(Cl)ccc1O`, in assay [1], the efficacy is 35.2%. In addition, the AC50 in assay [2] is 0.891 µM (active); in assay [3] it was 1 µM (active); in assay [5] it was 1 µM (active). Besides, the result in assay [4] was inactive.

As for `O=C(OCc1ccccc1)c1ccc(O)cc1`, the efficacy in assay [1] is -29.7%. Besides, the AC50 in assay [2] was 22.4 µM (active). Also, the result in assay [3], in assay [4] and in assay [5] was inactive.

For `CC(=O)Oc1ccc2c(c1)CC[C@@H]1[C@@H]2CC[C@]2(C)[C@@H](O)CC[C@@H]12`, the efficacy in assay [1] was 11.1%. Moreover, the AC50 was 35.5 µM (active) in assay [2], 22.4 µM (active) in assay [3] and 22.4 µM (active) in assay [5]. Moreover, in assay [4], the call was inactive.

Take `Oc1ccc(Cl)cc1Cc1cc(Cl)ccc1O`: the efficacy in assay [1] is 31.6%. Moreover, the AC50 was 3.55 µM (active) in assay [2], 11.2 µM (active) in assay [3] and 11.2 µM (active) in assay [5]. The compound was classed as inactive in assay [4].

As to `CC(COc1ccccc1)NC(C)C(O)c1ccc(O)cc1` (configuration not stated), the efficacy in assay [1] is -32.1%. Moreover, the compound was called inactive in assay [2], in assay [3], in assay [4], in assay [5] and in assay [6].

With `NC(N)=NN=C(/C=C/c1ccc([N+](=O)[O-])o1)/C=C/c1ccc([N+](=O)[O-])o1`, the efficacy in assay [1] is -41.4%. In addition, the concentration at half-maximal activity (AC50) in assay [2], in assay [3] and in assay [5] was 3.16 µM (active) each time. Also, in assay [4], the call was inactive.

For the compound `Cc1cc2c(OCC(CNC(C)(C)C)OC(=O)c3ccccc3)cccc2[nH]1` (configuration not stated), the efficacy in assay [1] was 15.1%. The AC50 in assay [2] is 25.1 µM (active); in assay [3], 28.2 µM (active); in assay [5], 28.2 µM (active). The compound was classed as inactive in assay [4].

Consider `CC(=O)Oc1ccc(C(c2ccc(OC(C)=O)cc2)c2ccccn2)cc1`, for which the efficacy in assay [1] was -19%. Besides, the compound was classed as inactive in assay [2], in assay [3], in assay [4] and in assay [5].

As for `COc1ccccc1N1CCN(CCCNc2cc(=O)n(C)c(=O)n2C)CC1`, in assay [1], the efficacy was 43.6%. In addition, the AC50 in assay [2] was 28.2 µM (active); in assay [5] it was 39.8 µM (active). Also, the outcome in assay [3] and in assay [4] was inactive.

On to `CCC1Nc2cc(Cl)c(S(N)(=O)=O)cc2S(=O)(=O)N1` (configuration not stated), for which, in assay [1], the efficacy was -28.2%. Further, the result in assay [2], in assay [3], in assay [4] and in assay [5] was inactive.

In the case of `Cc1cccc(Nc2cc(Cl)nc(SCC(=O)O)n2)c1C`, in assay [1], the efficacy was 19.8%. The call in assay [2], in assay [3], in assay [4] and in assay [5] was inactive.

As for `C[C@H](N)C(=O)N[C@@H](C)C(=O)NC1[C@H]2CN(c3nc4c(cc3F)c(=O)c(C(=O)O)cn4-c3ccc(F)cc3F)C[C@@H]12` (some centres not stated), the efficacy in assay [1] was 11%. Further, the compound was classed as inactive in assay [2], in assay [3], in assay [4] and in assay [5].

On to `CC(=O)O[C@H]1C[C@@H]2CC[C@@H]3[C@H](CC[C@@]4(C)[C@H]3C[C@H]([N+]3(C)CCCCC3)[C@@H]4OC(C)=O)[C@@]2(C)C[C@@H]1N1CCCCC1`, for which the efficacy in assay [1] was -18%. Also, the compound was classed as inactive in assay [2], in assay [3], in assay [4], in assay [5] and in assay [6].
